This is an account of results in PubChem BioAssay (Tox21).

Each structure is given as a SMILES string. Unmarked numbers belong to inactive results. Records with an inconclusive call do not appear. Calls of active or inactive are those of the source. Unless noted, calls come from the whole dose curve; as a rule, active = well fitted inhibition curve with a large enough effect in the repeat runs (not every such curve was filed as active); inconclusive = weak or mixed curves; inactive = flat fitted curve, though single readings scatter.
% is set by controls: 0 for no effect and ±100 for the full control effect.

Test system in one assay: not listed separately
The assay is described as follows: qHTS assay to identify small molecule agonists of the TGF-beta/Smad signaling pathway - cell viability counter screen (AID 1346829; active = well fitted cell-killing curve with a large enough effect in the repeat runs; note: top concentration of the series differs between compounds; nearly all actives have a fitted effect of over 45% in size). The conditions noted are these: SBE-bla HEK293T viability, CellTiter-Glo luminescence, 5 h; series mostly up to 76.8 µM; activity change, negative = cytotoxicity: at the top concentration. Summed up:
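CellTiter-Glo luminescence readout; SBE-bla HEK 293T cells, overnight plating, compound 5 hr at 37 C/5% CO2, then bla substrate 2 hr RT, then CellTiter-Glo 30 min RT.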
For `CO[C@H]1O[C@H](CO)[C@@H](O)[C@H](O)[C@H]1O`, the “activity change, negative = cytotoxicity” value is 11%.

On to `O=S1OCCO1`, for which the “activity change, negative = cytotoxicity” value was -12.1%.

As to `O=C(O)C(Cc1cc(I)c(O)c(I)c1)c1ccccc1` (configuration not stated), the “activity change, negative = cytotoxicity” value is 0.613% [at 35.3 µM].

As to `CC(CCc1ccc2c(c1)OCO2)NN` (configuration not stated), the “activity change, negative = cytotoxicity” value was -2.17% [at 35.3 µM].

`CC(=O)OCC(=O)[C@@]12OC(C)(C)O[C@@H]1C[C@H]1[C@@H]3C[C@H](F)C4=CC(=O)C=C[C@]4(C)[C@@]3(F)[C@@H](O)C[C@@]12C`: the “activity change, negative = cytotoxicity” value is -13.9% [at 35.3 µM].

With `CC1CC(O)CC(C)(C)C1` (configuration not stated), the “activity change, negative = cytotoxicity” value was 0.153%.

Turning to `CCCCCCOC(=O)C(C)C`, the “activity change, negative = cytotoxicity” value was -2.5%.

For the compound `CCCC(=O)O[C@]1(C(=O)COC(=O)CC)CC[C@H]2[C@@H]3CCC4=CC(=O)CC[C@]4(C)[C@H]3[C@@H](O)C[C@@]21C`, the activity change, negative = cytotoxicity is -0.518% [at 15.8 µM].

As for `CCOCCn1c(C2CCN(CCc3ccc(C(C)(C)C(=O)O)cc3)CC2)nc2ccccc21`, the “activity change, negative = cytotoxicity” value is 3.77% [at 35.3 µM].

Take `CCCCOC(=O)CCS`: the “activity change, negative = cytotoxicity” value was -7.91%.

For the compound `CCCOC(=O)c1ccc(N)cc1`, the “activity change, negative = cytotoxicity” value is -2.2% [at 35.3 µM].

Regarding `CC1(C)C(=O)N(Br)C(=O)N1Cl`, the “activity change, negative = cytotoxicity” value was 3.7%.

As for `Cc1cc(O)c(C(C)C)cc1Cl`, the call was inactive.

Take `CCOC(=O)/C=C/C(=O)O`: the “activity change, negative = cytotoxicity” value was 0.585%.

As to `O=C(O)c1cccc(O)c1`, the “activity change, negative = cytotoxicity” value is 1.83%.

Test system in another assay: not listed separately
The assay is described as follows: qHTS assay to identify small molecule agonists of the TGF-beta/Smad signaling pathway (AID 1346859; active = well fitted activation curve with a large enough effect in the signal ratio in the repeat runs, not every such curve was filed as active; the % refers to the signal ratio). The conditions noted are these: SBE-bla HEK293T, TGF-beta/Smad beta-lactamase reporter, 5 h; series mostly up to 76.8 µM; activation: at the top concentration. An outline of the steps:
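Reporter line: HEK 293T with stably integrated SBE-controlled beta-lactamase. Compound exposure lasts 5 hr at 37 C and 5% CO2; substrate loading follows for 2 hr at room temperature, with emission read at 460 and 530 nm.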
(In qHTS, concentration-response curves come from the screen itself.)
For `CN1C(=O)CC(C)(c2ccccc2)C1=O` (configuration not stated), the “activation” value is -0.226% [at 35.3 µM].

Take `CC(=O)Nc1ccccc1C`: the “activation” value was -1.38%.

Consider `CCCCC(CC)COC(=O)COc1ccc(Cl)cc1C` (configuration not stated), for which the “activation” value is -0.357%.

For `COc1ccc(CCC(=O)c2c(O)cc(O[C@@H]3O[C@H](CO)[C@@H](O)[C@H](O)[C@H]3O[C@@H]3O[C@@H](C)[C@H](O)[C@@H](O)[C@H]3O)cc2O)cc1O`, the “activation” value is -1.75%.

Regarding `Cc1cc(OI)c(C(C)C)cc1-c1cc(C(C)C)c(OI)cc1C`, the “activation” value is 4.46% [at 35.3 µM].

Regarding `CCCOCCOCCO`, the “activation” value is 0.241%.

On to `CC(=O)Nc1ccc(N)cc1`, for which the “activation” value was 1.25%.

`CC1=C(C=O)C(C)(C)CCC1`: the “activation” value is 0%.

`C=CCCCCCCCCCCCCCCCC`: the activation was 2.93% [at 6.97 µM].

On to `[O]=[Bi]`, for which the activation was 2.8% [at 6.97 µM].

For `CN1Cc2cc(C(=O)N3CCC(C4CCNCC4)CC3)ccc2N[C@@H](CC(=O)O)C1=O`, the “activation” value was 3.59% [at 35.3 µM].

Turning to `Cc1ccccc1N1C(=O)c2cc(S(N)(=O)=O)c(Cl)cc2NC1C` (configuration not stated), the “activation” value is 0.0467% [at 35.3 µM].

In the case of `CC(CCO)CCc1ccccc1` (configuration not stated), the “activation” value was 2.19%.

Turning to `O=C(O)c1snc(Cl)c1Cl`, the “activation” value is -0.817%.

Take `Cc1nc2ccccc2s1`: the “activation” value was -3.06%.

Regarding `C=CC(=O)NCOCC(C)C`, the “activation” value was -0.317%.

In the case of `CCn1cc(C(=O)O)c(=O)c2cc(F)c(N3CCNCC3)nc21`, the “activation” value was 0.682% [at 35.3 µM].

With `NC(=O)Nc1ccc(Cl)cc1`, the “activation” value is -2.09%.

With `Cc1ccnc2ccccc12`, the “activation” value is -0.186%.

For the compound `CN1CCN(c2c(F)cc3c(=O)c(C(=O)O)cn4c3c2OCN4C)CC1`, the activation is -0.914% [at 15.8 µM].

For `NCC1CCCC(CN)C1` (configuration not stated), the “activation” value is 0.975%.

For `CCC(=O)OC/C=C/c1ccccc1`, the result was inactive.

Regarding `CCCCCCCCCOC(C)=O`, the “activation” value is 2.38%.

For `CO[C@H]1O[C@H](CO)[C@@H](O)[C@H](O)[C@H]1O`, the “activation” value was 2.52%.

In the case of `O=S1OCCO1`, the “activation” value was 3.81%.

With `O=C(O)C(Cc1cc(I)c(O)c(I)c1)c1ccccc1` (configuration not stated), the “activation” value is -8.08% [at 35.3 µM].

For the compound `CC(CCc1ccc2c(c1)OCO2)NN` (configuration not stated), the “activation” value was -0.218% [at 35.3 µM].

For the compound `CC(=O)OCC(=O)[C@@]12OC(C)(C)O[C@@H]1C[C@H]1[C@@H]3C[C@H](F)C4=CC(=O)C=C[C@]4(C)[C@@]3(F)[C@@H](O)C[C@@]12C`, the “activation” value was -0.981% [at 35.3 µM].

For the compound `CC1CC(O)CC(C)(C)C1` (configuration not stated), the “activation” value is 0.154%.

Regarding `CCCCCCOC(=O)C(C)C`, the “activation” value was -1.37%.

As to `CCCC(=O)O[C@]1(C(=O)COC(=O)CC)CC[C@H]2[C@@H]3CCC4=CC(=O)CC[C@]4(C)[C@H]3[C@@H](O)C[C@@]21C`, the activation was 5.59% [at 15.8 µM].

For `CCOCCn1c(C2CCN(CCc3ccc(C(C)(C)C(=O)O)cc3)CC2)nc2ccccc21`, the “activation” value is 1.28% [at 35.3 µM].

Regarding `CCCCOC(=O)CCS`, the “activation” value is 0.5%.

In the case of `CCCOC(=O)c1ccc(N)cc1`, the “activation” value is -0.18% [at 35.3 µM].

`CC1(C)C(=O)N(Br)C(=O)N1Cl`: the “activation” value was 2.57%.

For the compound `Cc1cc(O)c(C(C)C)cc1Cl`, the outcome was inactive.

In the case of `CCOC(=O)/C=C/C(=O)O`, the “activation” value is 3.28%.

Turning to `O=C(O)c1cccc(O)c1`, the “activation” value was -0.372%.

The target of another assay is Thyrotropin-releasing hormone receptor (Homo sapiens) (UniProt P34981). The assay is described as follows: qHTS assay to identify small molecule antagonists of the thyrotropin-releasing hormone receptor (TRHR) signaling pathway (AID 1346877). To be noted: TRHR-HEK293, TRH-induced calcium fluorescence, antagonist mode; series mostly up to 51.3 µM; activity, negative = inhibition: at the top concentration. An outline of the steps: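 TRHR-expressing HEK293 cells were seeded, cultured 18 h at 37 °C, then loaded with calcium dye for 2 h. Compounds were pre-incubated 5 min at room temperature before 1 nM TRH (final) was added, and kinetic fluorescence was recorded for 3 min.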
Thyrotropin-releasing hormone receptor (Homo sapiens), sequence (P34981 whole entry, looked up): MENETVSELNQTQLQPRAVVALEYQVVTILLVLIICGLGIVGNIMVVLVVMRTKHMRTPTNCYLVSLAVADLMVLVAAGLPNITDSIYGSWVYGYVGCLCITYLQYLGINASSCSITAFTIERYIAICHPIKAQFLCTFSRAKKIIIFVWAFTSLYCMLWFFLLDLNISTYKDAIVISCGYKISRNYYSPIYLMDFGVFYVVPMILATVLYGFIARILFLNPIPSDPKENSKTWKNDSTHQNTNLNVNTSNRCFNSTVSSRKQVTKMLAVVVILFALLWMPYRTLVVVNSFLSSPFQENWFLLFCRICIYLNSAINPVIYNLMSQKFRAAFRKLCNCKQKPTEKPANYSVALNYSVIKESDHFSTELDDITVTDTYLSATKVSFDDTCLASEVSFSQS
As for `CN1C(=O)CC(C)(c2ccccc2)C1=O` (configuration not stated), the “activity, negative = inhibition” value is 6.97% [at 23.6 µM].

Take `CC(=O)Nc1ccccc1C`: the “activity, negative = inhibition” value is 0.381%.

For `COc1ccc(CCC(=O)c2c(O)cc(O[C@@H]3O[C@H](CO)[C@@H](O)[C@H](O)[C@H]3O[C@@H]3O[C@@H](C)[C@H](O)[C@@H](O)[C@H]3O)cc2O)cc1O`, the “activity, negative = inhibition” value was 5.96%.

With `Cc1cc(OI)c(C(C)C)cc1-c1cc(C(C)C)c(OI)cc1C`, the “activity, negative = inhibition” value was 4.8% [at 23.6 µM].

As to `CC1=C(C=O)C(C)(C)CCC1`, the “activity, negative = inhibition” value is 5.5%.

As for `[O]=[Bi]`, the activity, negative = inhibition is 3.48% [at 4.65 µM].

For the compound `CN1Cc2cc(C(=O)N3CCC(C4CCNCC4)CC3)ccc2N[C@@H](CC(=O)O)C1=O`, the “activity, negative = inhibition” value was 1.21% [at 23.6 µM].

In the case of `O=C(O)c1snc(Cl)c1Cl`, the “activity, negative = inhibition” value was -0.279%.

In the case of `C=CC(=O)NCOCC(C)C`, the “activity, negative = inhibition” value is -4.5%.

On to `Cc1ccnc2ccccc12`, for which the “activity, negative = inhibition” value is -0.785%.

For the compound `CN1CCN(c2c(F)cc3c(=O)c(C(=O)O)cn4c3c2OCN4C)CC1`, the activity, negative = inhibition was 2.89% [at 10.5 µM].

Take `NCC1CCCC(CN)C1` (configuration not stated): the “activity, negative = inhibition” value is -4.27%.

With `O=C(CCCCCCCCC#CI)Oc1ccccc1`, the “activity, negative = inhibition” value was -1.67% [at 23.6 µM].

Take `CO[C@H]1O[C@H](CO)[C@@H](O)[C@H](O)[C@H]1O`: the “activity, negative = inhibition” value was -4.24%.

Consider `O=S1OCCO1`, for which the “activity, negative = inhibition” value was -1.71%.

In the case of `CC(CCc1ccc2c(c1)OCO2)NN` (configuration not stated), the “activity, negative = inhibition” value is -8.28% [at 23.6 µM].

As for `CC1CC(O)CC(C)(C)C1` (configuration not stated), the “activity, negative = inhibition” value is -0.461%.

In the case of `CCCCCCOC(=O)C(C)C`, the “activity, negative = inhibition” value is 2.88%.

Regarding `CCCC(=O)O[C@]1(C(=O)COC(=O)CC)CC[C@H]2[C@@H]3CCC4=CC(=O)CC[C@]4(C)[C@H]3[C@@H](O)C[C@@]21C`, the activity, negative = inhibition was -1.85% [at 10.5 µM].

As to `CCOCCn1c(C2CCN(CCc3ccc(C(C)(C)C(=O)O)cc3)CC2)nc2ccccc21`, the “activity, negative = inhibition” value is 1.72% [at 23.6 µM].

For `CC1(C)C(=O)N(Br)C(=O)N1Cl`, the “activity, negative = inhibition” value is -1.31%.

Regarding `Cc1cc(O)c(C(C)C)cc1Cl`, the result was inactive.

Regarding `CCOC(=O)/C=C/C(=O)O`, the “activity, negative = inhibition” value was -2.06%.

For `O=C(O)c1cccc(O)c1`, the “activity, negative = inhibition” value is 1.36%.
